The campaign covered roughly 5,500 compounds. About 2,000 (36%) were called active. Not shown: some 18% with an inconclusive outcome. Cut-off read from the data, not from the text of the source: active = normalized growth mostly below about 0.91 (no sharp cut-off); inconclusive = no clear call, values can overlap the other calls; inactive = mostly above about 0.92. Some of the results follow.
Experiment: chemical genetic growth profiling, strain panel (AID 1159580);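 note: tested at 20 µM; growth read once vehicle control cultures reached saturation at 30 °C; 1 = growth at the plate median or of vehicle wells; lower values mean less growth of the strain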
Settings: growth OD

Measured: normalized growth

COc1c(C)c2c(c(O)c1C/C=C(\C)CCC(=O)O)C(=O)OC2
inactive: S. cerevisiae deletion strains, locus YKL190W, strain CNB1, stronger effect = lower value 0.921 | S. cerevisiae deletion strains, locus YLR371W, strain rom2, stronger effect = lower value 0.955 | S. cerevisiae deletion strains, locus YLR384C, strain iki3, stronger effect = lower value 0.983 | S. cerevisiae deletion strains, locus YML016C, strain PPZ1, stronger effect = lower value 0.992 | S. cerevisiae deletion strains, locus YMR307W, strain GAS1, stronger effect = lower value 0.8 | S. cerevisiae deletion strains, locus YNL128W, strain TEP1, stronger effect = lower value 0.868 | S. cerevisiae deletion strains, locus YOL006C, strain TOP1, stronger effect = lower value 0.934 | S. cerevisiae deletion strains, locus YOL012C, strain htz1 0.529 | S. cerevisiae deletion strains, locus YOR061W, strain CKA2, stronger effect = lower value 0.945 | S. cerevisiae deletion strains, locus YOR136W, strain idh2, stronger effect = lower value 0.922 | S. cerevisiae deletion strains, locus YPL241C, strain CIN2, stronger effect = lower value 0.967
active: S. cerevisiae deletion strains, locus YKL009W, strain mrt4, stronger effect = lower value 0.561 | S. cerevisiae deletion strains, locus YKL068W, stronger effect = lower value 0.72 | S. cerevisiae deletion strains, locus YKL085W, strain MDH1 (second series), stronger effect = lower value 0.279 | S. cerevisiae deletion strains, locus YKL085W, strain MDH1, stronger effect = lower value 0.279 | S. cerevisiae deletion strains, locus YKL160W, strain elf1, stronger effect = lower value 0.596 | S. cerevisiae deletion strains, locus YKR001C, strain vps1, stronger effect = lower value 0.493 | S. cerevisiae deletion strains, locus YKR026C, strain gcn3, stronger effect = lower value 0.648 | S. cerevisiae deletion strains, locus YKR091W, strain srl3, stronger effect = lower value 0.763 | S. cerevisiae deletion strains, locus YLL001W, strain dnm1, stronger effect = lower value 0.398 | S. cerevisiae deletion strains, locus YLL026W, stronger effect = lower value 0.533 | S. cerevisiae deletion strains, locus YLL041C, strain sdh2, stronger effect = lower value 0.822 | S. cerevisiae deletion strains, locus YLR027C, strain aat2, stronger effect = lower value 0.514 | S. cerevisiae deletion strains, locus YLR039C, strain RIC1, stronger effect = lower value 0.504 | S. cerevisiae deletion strains, locus YLR058C, strain SHM2, stronger effect = lower value 0.844 | S. cerevisiae deletion strains, locus YLR102C, strain apc9, stronger effect = lower value 0.813 | S. cerevisiae deletion strains, locus YLR113W, strain HOG1, stronger effect = lower value 0.189 | S. cerevisiae deletion strains, locus YLR221C, strain rsa3, stronger effect = lower value 0.376 | S. cerevisiae deletion strains, locus YLR258W, strain gsy2, stronger effect = lower value 0.532 | S. cerevisiae deletion strains, locus YLR262C, strain YPT6 (second series), stronger effect = lower value 0.415 | S. cerevisiae deletion strains, locus YLR262C, strain YPT6, stronger effect = lower value 0.467 | S. cerevisiae deletion strains, locus YLR268W, strain sec22, stronger effect = lower value 0.612 | S. cerevisiae deletion strains, locus YLR320W, strain mms22, stronger effect = lower value 0.443 | S. cerevisiae deletion strains, locus YLR330W, strain CHS5, stronger effect = lower value 0.878 | S. cerevisiae deletion strains, locus YLR342W, strain FKS1 (second series), stronger effect = lower value 0.669 | S. cerevisiae deletion strains, locus YLR342W, strain FKS1, stronger effect = lower value 0.442 | S. cerevisiae deletion strains, locus YLR357W, strain rsc2, stronger effect = lower value 0.779 | S. cerevisiae deletion strains, locus YLR370C, strain arc18, stronger effect = lower value 0.435 | S. cerevisiae deletion strains, locus YLR418C, strain cdc73, stronger effect = lower value 0.816 | S. cerevisiae deletion strains, locus YML032C, strain rad52, stronger effect = lower value 0.626 | S. cerevisiae deletion strains, locus YML120C, strain ndi1, stronger effect = lower value 0.406 | S. cerevisiae deletion strains, locus YML124C, strain tub3, stronger effect = lower value 0.737 | S. cerevisiae deletion strains, locus YMR058W, strain fet3, stronger effect = lower value 0.587 | S. cerevisiae deletion strains, locus YMR078C, strain ctf18, stronger effect = lower value 0.843 | S. cerevisiae deletion strains, locus YMR125W, strain sto1, stronger effect = lower value 0.635 | S. cerevisiae deletion strains, locus YMR129W, stronger effect = lower value 0.571 | S. cerevisiae deletion strains, locus YMR205C, strain PFK2, stronger effect = lower value 0.497 | S. cerevisiae deletion strains, locus YMR223W, strain ubp8, stronger effect = lower value 0.732 | S. cerevisiae deletion strains, locus YMR231W, strain pep5, stronger effect = lower value 0.358 | S. cerevisiae deletion strains, locus YMR263W, strain SAP30, stronger effect = lower value 0.765 | S. cerevisiae deletion strains, locus YNL067W, strain RPL9B, stronger effect = lower value 0.782 | S. cerevisiae deletion strains, locus YNL071W, strain lat1, stronger effect = lower value 0.531 | S. cerevisiae deletion strains, locus YNL153C, strain GIM3, stronger effect = lower value 0.811 | S. cerevisiae deletion strains, locus YNL183C, strain NPR1, stronger effect = lower value 0.0633 | S. cerevisiae deletion strains, locus YNL209W, strain ssb2, stronger effect = lower value 0.653 | S. cerevisiae deletion strains, locus YNL233W, strain BNI4, stronger effect = lower value 0.777 | S. cerevisiae deletion strains, locus YNL248C, strain rpa49, stronger effect = lower value 0.417 | S. cerevisiae deletion strains, locus YNL250W, strain rad50, stronger effect = lower value 0.39 | S. cerevisiae deletion strains, locus YNL271C, strain bni1, stronger effect = lower value 0.335 | S. cerevisiae deletion strains, locus YNL298W, strain CLA4, stronger effect = lower value 0.328 | S. cerevisiae deletion strains, locus YNL307C, strain MCK1, stronger effect = lower value 0.295 | S. cerevisiae deletion strains, locus YNL322C, strain KRE1 (second series), stronger effect = lower value 0.507 | S. cerevisiae deletion strains, locus YNL322C, strain KRE1, stronger effect = lower value 0.877 | S. cerevisiae deletion strains, locus YNR049C, strain mso1, stronger effect = lower value 0.607 | S. cerevisiae deletion strains, locus YNR052C, strain pop2, stronger effect = lower value 0.75 | S. cerevisiae deletion strains, locus YOL147C, strain pex11, stronger effect = lower value 0.675 | S. cerevisiae deletion strains, locus YOR001W, strain rrp6, stronger effect = lower value 0.582 | S. cerevisiae deletion strains, locus YOR069W, strain VPS5, stronger effect = lower value 0.911 | S. cerevisiae deletion strains, locus YOR070C, strain gyp1, stronger effect = lower value 0.583 | S. cerevisiae deletion strains, locus YOR080W, strain dia2, stronger effect = lower value 0.841 | S. cerevisiae deletion strains, locus YOR083W, strain WHI5, stronger effect = lower value 0.581 | S. cerevisiae deletion strains, locus YOR106W, strain vam3, stronger effect = lower value 0.442 | S. cerevisiae deletion strains, locus YOR144C, strain elg1, stronger effect = lower value 0.681 | S. cerevisiae deletion strains, locus YOR184W, strain ser1, stronger effect = lower value 0.345 | S. cerevisiae deletion strains, locus YOR231W, strain MKK1, stronger effect = lower value 0.171 | S. cerevisiae deletion strains, locus YOR265W, strain rbl2, stronger effect = lower value 0.691 | S. cerevisiae deletion strains, locus YOR270C, strain vph1, stronger effect = lower value 0.298 | S. cerevisiae deletion strains, locus YOR290C, strain snf2, stronger effect = lower value 0.359 | S. cerevisiae deletion strains, locus YOR316C, strain cot1, stronger effect = lower value 0.82 | S. cerevisiae deletion strains, locus YPL051W, strain arl3, stronger effect = lower value 0.552 | S. cerevisiae deletion strains, locus YPL055C, strain LGE1, stronger effect = lower value 0.589 | S. cerevisiae deletion strains, locus YPL078C, strain atp4, stronger effect = lower value 0.485 | S. cerevisiae deletion strains, locus YPL106C, strain sse1, stronger effect = lower value 0.661 | S. cerevisiae deletion strains, locus YPL240C, strain hsp82, stronger effect = lower value 0.568 | S. cerevisiae deletion strains, locus YPL256C, strain CLN2, stronger effect = lower value 0.18 | S. cerevisiae deletion strains, locus YPR119W, strain clb2, stronger effect = lower value 0.815 | S. cerevisiae deletion strains, locus YPR141C, strain kar3, stronger effect = lower value 0.575 | S. cerevisiae deletion strains, locus YPR163C, strain tif3, stronger effect = lower value 0.547 | S. cerevisiae deletion strains, locus YPR167C, strain met16, stronger effect = lower value 0.739 | S. cerevisiae deletion strains, strain wtn01, stronger effect = lower value 0.684 | S. cerevisiae strains, strain wild type, stronger effect = lower value 0.819
